Bioassay records (PubChem)
This is a sample that favours compounds with a hit; in the whole collection about 10% have one here.
JMJD2A Tudor – inhibitors of human JMJD2A Tudor domain; O75164; AlphaScreen JMJD2A-Tudor / H3K4me3 peptide binding; Potency, µM (doses to about 114 µM), hits mostly inhibitors; 4.4% of 390,000 active; AID 504339; note: nearly all actives have a fitted effect of over 50% in size
Six1-Eya2 blk – inhibitors of human Six1/Eya2 interaction; Q15475+O00167; activity change, % (concentration not given with the values); 0.56% of 360,000 active; AID 651725; AlphaScreen GST-Six1/His-Eya2 binding, biochemical; active compounds read low; in the data active = activity change below about -65%; inconclusive = mostly about -30% to -63%
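AlphaScreen luminescence read after one hour at 37 °C in darkness. Pin-transferred compounds met GST-Six1 and His-Eya2 protein (5X stock 250 nM/500 nM) plus glutathione donor and Ni-chelate acceptor beads (5X, 50 ug/mL).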
BAZ2B block – inhibitors of human BAZ2B bromodomain; Q9UIF8; AlphaScreen BAZ2B-H3K14Ac peptide displacement; Potency, µM (highest dose often 114 µM), most hits filed as inhibitors; 4.4% of 360,000 active; AID 504333; note: nearly all actives have a fitted effect of over 60% in size
Target sequence (Q9UIF8 whole entry, looked up): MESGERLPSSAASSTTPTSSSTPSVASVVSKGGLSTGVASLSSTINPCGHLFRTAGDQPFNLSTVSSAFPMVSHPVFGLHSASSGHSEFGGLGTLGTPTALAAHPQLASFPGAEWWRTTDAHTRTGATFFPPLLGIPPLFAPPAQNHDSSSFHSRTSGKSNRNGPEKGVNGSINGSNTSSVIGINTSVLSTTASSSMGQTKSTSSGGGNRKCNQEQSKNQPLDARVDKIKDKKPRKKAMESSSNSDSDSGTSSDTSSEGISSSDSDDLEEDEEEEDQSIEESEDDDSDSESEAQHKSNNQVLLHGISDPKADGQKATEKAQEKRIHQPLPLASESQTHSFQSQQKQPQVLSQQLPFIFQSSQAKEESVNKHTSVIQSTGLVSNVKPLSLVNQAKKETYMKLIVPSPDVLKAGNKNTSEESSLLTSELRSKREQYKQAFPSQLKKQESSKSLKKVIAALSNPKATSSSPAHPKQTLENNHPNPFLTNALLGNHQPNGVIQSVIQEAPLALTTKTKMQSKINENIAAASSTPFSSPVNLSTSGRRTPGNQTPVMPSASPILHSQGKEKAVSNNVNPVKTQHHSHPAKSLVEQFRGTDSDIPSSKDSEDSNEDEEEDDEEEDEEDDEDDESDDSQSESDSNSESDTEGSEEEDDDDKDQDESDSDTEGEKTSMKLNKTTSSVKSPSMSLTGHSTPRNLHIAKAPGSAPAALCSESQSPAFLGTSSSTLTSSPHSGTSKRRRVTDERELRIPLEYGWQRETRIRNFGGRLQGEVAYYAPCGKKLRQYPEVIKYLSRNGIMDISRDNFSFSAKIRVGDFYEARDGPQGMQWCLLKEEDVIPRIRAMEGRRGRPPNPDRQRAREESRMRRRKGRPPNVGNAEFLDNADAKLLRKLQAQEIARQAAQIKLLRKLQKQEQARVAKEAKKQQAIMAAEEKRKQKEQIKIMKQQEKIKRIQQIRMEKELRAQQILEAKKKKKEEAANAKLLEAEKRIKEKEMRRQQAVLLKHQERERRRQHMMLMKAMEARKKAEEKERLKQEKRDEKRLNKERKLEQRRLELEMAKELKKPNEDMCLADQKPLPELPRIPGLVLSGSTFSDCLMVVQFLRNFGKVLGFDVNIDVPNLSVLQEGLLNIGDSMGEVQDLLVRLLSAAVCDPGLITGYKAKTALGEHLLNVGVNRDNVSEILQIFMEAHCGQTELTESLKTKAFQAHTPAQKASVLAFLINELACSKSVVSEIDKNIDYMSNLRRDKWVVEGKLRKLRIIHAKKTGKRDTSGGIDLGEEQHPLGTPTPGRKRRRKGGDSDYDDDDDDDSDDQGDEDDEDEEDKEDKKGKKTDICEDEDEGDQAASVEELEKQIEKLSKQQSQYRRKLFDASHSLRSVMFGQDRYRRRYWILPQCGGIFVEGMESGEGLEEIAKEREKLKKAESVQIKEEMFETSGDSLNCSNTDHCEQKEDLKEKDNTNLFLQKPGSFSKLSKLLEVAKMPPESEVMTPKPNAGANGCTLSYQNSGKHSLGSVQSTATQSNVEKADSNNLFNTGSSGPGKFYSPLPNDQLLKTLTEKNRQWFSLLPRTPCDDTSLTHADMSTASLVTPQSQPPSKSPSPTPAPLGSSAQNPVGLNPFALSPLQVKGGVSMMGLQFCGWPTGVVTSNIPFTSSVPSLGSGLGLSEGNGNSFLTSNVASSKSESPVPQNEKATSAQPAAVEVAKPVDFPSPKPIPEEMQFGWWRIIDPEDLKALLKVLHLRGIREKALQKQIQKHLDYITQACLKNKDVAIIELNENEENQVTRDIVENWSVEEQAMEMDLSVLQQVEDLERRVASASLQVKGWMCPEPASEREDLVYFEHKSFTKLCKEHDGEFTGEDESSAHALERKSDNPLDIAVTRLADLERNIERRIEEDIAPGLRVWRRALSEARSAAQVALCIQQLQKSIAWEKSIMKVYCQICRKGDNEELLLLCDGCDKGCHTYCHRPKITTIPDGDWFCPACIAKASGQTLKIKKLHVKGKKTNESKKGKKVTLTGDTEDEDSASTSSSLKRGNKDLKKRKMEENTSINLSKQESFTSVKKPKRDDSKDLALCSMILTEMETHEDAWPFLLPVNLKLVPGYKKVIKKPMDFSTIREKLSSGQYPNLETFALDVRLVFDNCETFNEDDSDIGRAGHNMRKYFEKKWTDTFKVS
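Multi-concentration screen (max 110 uM) measuring displacement of acetylated histone H3 peptide from BAZ2B by AlphaScreen, using 50 nM protein, 50 nM peptide and 10 ug/mL streptavidin donor plus Ni-chelate acceptor beads.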
G9a block – inhibitors of human histone lysine methyltransferase G9a. G9a H3K9 monomethylation, AlphaScreen, 2 h. Potency, µM (series often up to 102 µM), actives largely listed as inhibitors. 8.8% of 350,000 active. AID 504332; note: nearly all actives have a fitted effect of over 75% in size
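G9a (20 nM) was preincubated 15 min with compound, then reacted 2 h at room temperature with 500 nM biotin-H3K9 peptide and 20 µM SAM. Monomethyl-H3K9 detected by AlphaScreen using anti-H3K9me1 antibody.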
HP1b chromo inh – inhibitors of HP1-beta chromodomain binding to methylated histone tails; 0.56% of 390,000 active; AlphaScreen HP1-beta / biotin-H3K9me3 peptide binding; P83916; Potency, µM (doses to about 114 µM), usual class: inhibitors; note: nearly all actives have a fitted effect of over 70% in size
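Compound inhibition of the preformed complex between 50 nM HP1-beta and 50 nM biotinylated H3K9me3 peptide was read by AlphaScreen. Buffer was PBS pH 7.4 with 0.01% Tween-20. Incubations ran 30 min at room temperature, with 10 ug/mL donor/acceptor beads.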
CtBP-E1A inh – blocks the CtBP interaction with E1A. AlphaScreen GST-E1A/His-CtBP binding, 1536-well; active compounds read low. activity change, % (test concentration not listed). 0.49% of 340,000 active. AID 651724; in the data active = activity change below about -65%; inconclusive = mostly about -30% to -63%
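Protein mix (5X: 125 nM each GST-E1A, His-CtBP) was incubated with pinned compound 2 h at 37 deg C in dark, in 50 mM Tris pH 8.0 buffer with 300 mM NaCl. Glutathione donor and nickel acceptor beads followed; AlphaScreen signal read after 1 h.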
Large screens that a line does not name were inactive; ! = a repeat was not active. Unless noted, calls come from the whole dose curve; as a rule, active = well fitted inhibition curve with a large enough effect; inconclusive = small, poorly fitted or top-dose-only effect; inactive = no such curve, though single readings can be large or run the other way.

CCN(CC)c1nc(-c2nn[nH]n2)nc(N(CC)CC)n1	JMJD2A Tudor 89µM, G9a block inconclusive
CCOc1ccc(N2CSC3=C(C#N)C(c4ccco4)CC(=O)N3C2)cc1 (configuration not stated)	BAZ2B block 45µM, G9a block 1.8µM
CC(=O)N1CCc2cc(Br)cc(S(=O)(=O)CCC(=O)N3CCN(c4cccc(C)c4C)CC3)c21	none (no result: Six1-Eya2 blk, CtBP-E1A inh)
CC1(C)CC(=O)C(C(c2ccc(F)cc2)C2C(=O)CC(C)(C)CC2=O)C(=O)C1	G9a block inconclusive
CCOC(=O)c1c(C)c(-c2ccccc2)n(CC(=O)Nc2cccc(F)c2)c1C	none (no result: Six1-Eya2 blk, CtBP-E1A inh)
CC(=O)C1=C(O)C(=O)N(c2ccc(O)cc2)C1c1ccc(Cl)cc1 (configuration not stated)	G9a block 71µM
O=C(CCc1ccc(S(=O)(=O)N2CCOCC2)cc1)N/N=C/c1ccc(O)c(O)c1O	JMJD2A Tudor 79µM, Six1-Eya2 blk -68, BAZ2B block inconclusive, G9a block 7.9µM, HP1b chromo inh inconclusive, CtBP-E1A inh -73
O=C(CNC(=O)c1ccc(Br)o1)Nc1ncccc1O	JMJD2A Tudor inconclusive, BAZ2B block 79µM, G9a block 28µM, CtBP-E1A inh inconclusive
CN(CC(=O)Nc1cccc(F)c1)C(=O)c1cccc(-n2cccc2)c1	JMJD2A Tudor 28µM, Six1-Eya2 blk inconclusive, BAZ2B block 28µM, G9a block inconclusive, HP1b chromo inh inconclusive
CCc1nnc(NC(=O)c2ccccc2NC(=O)C2CCN(C(=O)c3ccco3)CC2)s1	none (no result: Six1-Eya2 blk, BAZ2B block, G9a block, CtBP-E1A inh)
CCOC(=O)c1ccc(N2CCN(c3cccc(Cl)c3)CC2)c(NC(=O)Nc2ccc(OC)cc2OC)c1	none (no result: Six1-Eya2 blk, CtBP-E1A inh)
CCOc1ccc(OCC)c(NC(=O)CN2CCN(c3cccc(C)c3)CC2)c1	JMJD2A Tudor 7.94µM, Six1-Eya2 blk inconclusive, BAZ2B block 39.8µM, G9a block 3.55µM, HP1b chromo inh 25.1µM
Cc1oc2ncn(C)c(=O)c2c1C(=O)Nc1ccccn1	none (no result: Six1-Eya2 blk, CtBP-E1A inh)
CCN1CCN(C(=O)/C=C/c2ccc(C(C)C)cc2)CC1	none (no result: BAZ2B block, G9a block)
Cc1ccc(NC(=S)NC(=O)c2sc3ccccc3c2Cl)c(C(=O)O)c1	BAZ2B block 50µM, G9a block 45µM (no result: JMJD2A Tudor, Six1-Eya2 blk, HP1b chromo inh, CtBP-E1A inh)
CCc1cccc(NCc2ccccc2-c2nnc(-c3ccccc3Cl)o2)c1	none (no result: Six1-Eya2 blk, CtBP-E1A inh)
O=C(Nc1nc2ccccc2[nH]1)C1CCN(C(=O)c2ccc(F)cc2)CC1	JMJD2A Tudor inconclusive, G9a block 39.8µM
Cc1ccc(-c2ccc(CCC(=O)O)n2-c2cccc(C)c2C)cc1	JMJD2A Tudor 35.5µM, BAZ2B block 44.7µM, G9a block 14.1µM (no result: Six1-Eya2 blk, CtBP-E1A inh)
CCCC(c1nnnn1CCOC)N1CCN(C(=O)c2ccco2)CC1 (configuration not stated)	JMJD2A Tudor inconclusive, BAZ2B block inconclusive, G9a block 45µM
O=C(Cc1ccccc1)NCC1COc2ccccc2O1 (configuration not stated)	none (no result: BAZ2B block, G9a block)
Cc1ccc(C2CC(=O)N3CN(c4ccc(Br)cc4)CSC3=C2C#N)o1 (configuration not stated)	JMJD2A Tudor 22µM, BAZ2B block 56µM, G9a block inconclusive
C#CCOCCOCCOCCNc1nc(N2CCOCC2)nc(N2CCN(C(=O)[C@H](CCC(=O)O)n3cc(C(N)[C@H](C)CC)nn3)CC2)n1 (some centres not stated)	JMJD2A Tudor 39.8µM
CCOC(=O)c1ccc(NS(=O)(=O)c2ccc3c(c2)n(C)c(=O)n3C)cc1	BAZ2B block 79µM! (no result: CtBP-E1A inh)
COc1ccc(CNC(=O)C(C)N2Cc3ccccc3C2=O)cc1 (configuration not stated)	none (no result: Six1-Eya2 blk, CtBP-E1A inh)
Cc1ccc(C)n1/N=C1/NC(=O)CS1	JMJD2A Tudor 79µM, Six1-Eya2 blk inconclusive
CCc1ccc(NC(=O)Cn2c(=O)c3cc(Cl)ccc3n3nncc23)cc1	none (no result: Six1-Eya2 blk, CtBP-E1A inh)
CCN(CCn1cccn1)Cc1c(C(=O)N2CCCCCCC2)nc2ccc(Cl)cn12	G9a block 79µM
Cn1cc[nH]c1=S	JMJD2A Tudor inconclusive, G9a block 45µM
N#C/C(=N\Nc1cccc2ccccc12)c1nnc2n1CCCCC2	BAZ2B block inconclusive, G9a block 1.8µM
Cc1ccc(N/C=C/C(=O)c2cccs2)cc1	none
COC(=O)CN1C(=O)CSc2ccc(S(=O)(=O)Nc3cccc(C)c3C)cc21	none (no result: Six1-Eya2 blk, CtBP-E1A inh)
COc1ccc(-c2noc3c2-c2nc(-c4c(F)cccc4F)sc2CC3)cc1	G9a block 32µM
N#Cc1c(NC(=O)c2nc3ncccn3n2)sc2c1CCCCC2	none
CC1CCCN(c2ccc(C(=O)NCc3ccc4c(c3)OCO4)cc2[N+](=O)[O-])C1 (configuration not stated)	JMJD2A Tudor inconclusive, Six1-Eya2 blk inconclusive, BAZ2B block inconclusive, G9a block 14µM, HP1b chromo inh inconclusive
COc1cc(C#Cc2c(-c3cncn3C)n(C)c3ccc(-c4ccc(CN5CCOCC5)cc4)cc23)cc(OC)c1	JMJD2A Tudor 8.9µM (no result: BAZ2B block, G9a block)
CC(=O)NC1=NN(C(C)=O)C(C)(c2ccccc2)S1 (configuration not stated)	BAZ2B block 45µM, G9a block inconclusive
O=C(NCc1ccc2c(c1)OCO2)c1ccc(N2CCCCCC2)c([N+](=O)[O-])c1	JMJD2A Tudor inconclusive, BAZ2B block inconclusive, G9a block 35µM, HP1b chromo inh inconclusive, CtBP-E1A inh inconclusive
COc1ccc2c(C)c(CC(=O)NCCc3ccccc3)c(=O)oc2c1OC	none (no result: Six1-Eya2 blk, CtBP-E1A inh)
CC(C)n1c(CCC(=O)O)ccc1-c1ccccc1	G9a block inconclusive
Nc1nnc(-c2cccc([N+](=O)[O-])c2)s1	none
CC1CCC/C(=C\Nc2ccc(O)cc2)C1=O (configuration not stated)	JMJD2A Tudor 79µM, G9a block inconclusive (no result: BAZ2B block)
COc1cccc(/C=N/n2c(-c3n[nH]c4c3CCC4)n[nH]c2=S)c1OC	JMJD2A Tudor 3.16µM, G9a block 2.51µM, HP1b chromo inh inconclusive
COc1ccc(OC)c(CCNC(=O)c2cc3c(=O)oc4ccc(C)cc4c3s2)c1	none (no result: Six1-Eya2 blk, CtBP-E1A inh)
CC(NCC1COc2ccccc2O1)C(=O)NCc1ccccc1 (configuration not stated)	JMJD2A Tudor 1.26µM, BAZ2B block 35.5µM, G9a block 44.7µM, HP1b chromo inh 15.8µM
CN=C(Cc1ccccc1)C1=C(O)CC(C)(C)CC1=O	none
CCOc1ccc(C(=O)CCN2CCCCCC2)cc1	G9a block 5.01µM
O=C(CCN1C(=O)/C(=C/C=C/c2ccccc2)SC1=S)Nc1nc2ccccc2s1	BAZ2B block inconclusive, G9a block inconclusive
